About 83,000 compounds went through this panel and 20% of them were active in at least one assay; those are over-represented in the sample as a whole.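 Values shown are percent growth following 48 h exposure of cells in 96-well plates to a single concentration of compound; below 10 was considered active.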 Unmarked numbers belong to inactive results. Activity calls are given as the source filed them.
Tests used:
Experiment in all cases: NCI-60 one-dose screen, 48 h (100 = growth as untreated, 0 = no growth, -100 = all killed)
[1] = tested on: SK-MEL-2 melanoma; details: 10 µM
[2] = tested on: EKVX NSCLC; details: 10 µM
[3] = tested on: SN12C renal; details: 10 µM
[4] = tested on: UO-31 renal; details: 10 µM
[5] = tested on: TK-10 renal; details: 10 µM unless noted
[6] = tested on: ACHN renal; details: 10 µM
[7] = tested on: CAKI-1 renal; details: 10 µM
[8] = tested on: A498 renal; details: 10 µM
[9] = tested on: CCRF-CEM leukemia; details: 10 µM
[10] = tested on: MOLT-4 leukemia; details: 10 µM

| Compound | growth [1] | growth [2] | growth [3] | growth [4] | growth [5] | growth [6] | growth [7] | growth [8] | growth [9] | growth [10] |
| --- | --- | --- | --- | --- | --- | --- | --- | --- | --- | --- |
| COc1ccc(OC)c(/C=C2\CCc3ccccc3C2=O)c1 | 43.1% | 50% | 61.7% | 61.1% | 89.5% | 52.7% | 39.1% | 20.2% | 28.3% | 23% |
| CN1C(=O)CN2CCc3ccccc3C2c2cc(Cl)ccc21 (configuration not stated) | 81.7% | 91.5% | 85.1% | 74.3% | 111% | 93.6% | 81% | 54.5% | 93.6% | 105% |
| CCOc1ccc(/C=N/N=C(N)N)cc1OCC | 113% | 91.8% | 108% | 74.7% | 106% | 97.4% | 95.7% | 101% | 95.4% | 87.6% |
| CCOC(=O)CCCS(C)(=O)=O | 90.7% | 113% | 97.4% | 90.5% | 102% | 104% | 117% | 96.8% | 113% | 96.5% |
| Cc1cc(C(O)(c2ccc(Nc3ccccc3)cc2)c2ccc(Nc3ccc(S(=O)(=O)O)cc3)cc2)ccc1N (configuration not stated) | -33.1% (active) | 9.86% (active) | 22.5% | 3.47% (active) | 7.3% (active) | -13.2% (active) | 31.7% | 2.33% (active) | 2.35% (active) | 8.2% (active) |
| C/C(O)=C(\C=N\C(N)=S)C(=O)Nc1ccccc1 | 107% | 106% | 94.1% | 91.5% | 124% | 103% | 97.8% | 98.6% | – | 103% |
| Cc1cccc(CO)c1 | 110% | 113% | 106% | 92.9% | 108% | 111% | 100% | 108% | 110% | 106% |
| Nc1ccc(N=Nc2ccc(O)cc2)c(N)n1 | 97.1% | 67.6% | 72.8% | 34.7% | 93.7% | 26.3% | 39.1% | – | 37.4% | 46.1% |
| COc1cc2c(cc1O)CC[C@@H]1C2CC[C@@]2(C)C1CC[C@@H]2O (some centres not stated) | 71.1% | 37.9% | 53.2% | 41.8% | 63% | 61.9% | 33.7% | – | 8.85% (active) | 31.8% |
| CCOC(=O)c1cc2cccc(OC)c2oc1=O | 74.9% | 107% | 107% | 105% | 110% | 117% | 132% | – | 91.7% | 89.9% |
| O=[N+]([O-])c1ccc(S(=O)(=O)NN=C2CCCCC2)cc1 | 147% | 104% | 103% | 67.8% | 128% | 100% | 92.5% | 123% | – | 98.7% |
| NC(=O)NC(=O)c1ccc(Cl)cc1 | 92.2% | 101% | 104% | 77% | 100% | 105% | 94.1% | 102% | – | 102% |
| CCc1ccc(/C(C#N)=C/C=C/c2ccccc2)cc1 | -12.2% (active) | 52.3% | 53.2% | 42.9% | 16.9% | 58.3% | 53.7% | – | -5.51% (active) | 20.7% |
| CC1CCCC(CC(N)=O)CC1 (configuration not stated) | 109% | 107% | 107% | 91% | 94.2% | 103% | 93.4% | – | 90.4% | 101% |
| COc1cc(/C=N\Nc2ccccc2)ccc1OC(=O)c1ccccc1 | 64.3% | 66.1% | 79.4% | 21.5% | 96.2% | 45.2% | 40.3% | – | 37.4% | 38.5% |
| O=C(/C=C\c1ccc(O)cc1)c1ccccc1 | 114% | 91.3% | 89% | 67.8% | 95.2% | 97.2% | 85.1% | 114% | – | 96.1% |

| Compound | growth [1] | growth [2] | growth [3] | growth [4] | growth [5] | growth [6] | growth [7] | growth [8] | growth [9] | growth [10] |
| --- | --- | --- | --- | --- | --- | --- | --- | --- | --- | --- |
| N#CCCN(CCCN1CCOCC1)CN1C(=O)c2ccccc2C1=O | 118% | 107% | 108% | 77.2% | 103% | 113% | 98.6% | – | 106% | 90.9% |
| CC1(C)OC(=O)C(c2ccsc2)C(=O)O1 | 112% | 105% | 107% | 84.4% | 91.8% | 107% | 100% | 113% | 106% | 105% |
| NNc1ccccc1C(=O)O | 102% | 116% | 116% | 87.9% | 110% | 98.9% | 110% | 98.1% | – | 107% |
| COc1cc(C(N)=O)cc(OC)c1OC | 114% | 102% | 96.1% | 82.5% | 111% | 105% | 91% | – | 103% | 84.5% |
| CN(C)c1ccc2oc(=O)c3ccccc3c2c1 | 106% | 50.4% | 89.2% | 81% | 107% | 103% | 98.4% | – | 110% | 131% |
| O=c1[nH]cc(Cl)cc1O | 89% | 82.2% | 95% | 62.4% | 89.4% | 62.2% | 85.9% | – | 49% | 92.1% |
| COc1cc(C(=O)NC(=S)Nc2ccc3ccccc3c2)cc(OC)c1OC | 83.6% | 102% | 104% | 66.7% | 117% | 93.7% | 75.1% | – | 98.6% | 89.4% |
| CC1(O)CCCCC1O (configuration not stated) | 91.8% | 114% | 95.1% | 79.3% | 125% | 102% | 102% | – | 107% | 103% |
| CC1=NN(c2ccccc2)C(=O)/C1=C\N1CC(=O)NC1=S | 108% | 105% | 101% | 92% | 122% | 98.8% | 98% | 92.9% | – | 102% |
| O=C1c2ccccc2C(=O)c2c1ccc(C(=O)O)c2[N+](=O)[O-] | 119% | 109% | 101% | 85.1% | 109% | 98.8% | 98.8% | 84% | – | 93.5% |
| O=[N+]([O-])c1ccccc1N=Nc1ccc(O)cc1O | 134% | 116% | 107% | 66.3% | 140% | 109% | 95.1% | 139% | – | 101% |
| CC1=C(/C=C/C(C)=C/C=C/C(C)=C/CO)C(C)(C)CCC1 | 107% | 108% | 104% | 87.3% | 111% | 106% | 88.6% | 98% | – | 97.9% |
| Cc1ccc(/C(C#N)=C/c2ccc3c(c2)OCO3)cc1 | 43.3% | 87.3% | 90.6% | 64.3% | 80.8% | 95.3% | 53.6% | – | 65.8% | 63.6% |
| CC1=CC(=O)c2ccccc2C1=O | 110% | 114% | 99.3% | 70% | 124% | 95.2% | 97.5% | 103% | – | 114% |
| Cc1ccc(Cl)cc1N1C(=O)CC(Sc2ccccc2N)C1=O (configuration not stated) | 107% | 104% | 96.8% | 105% | 114% | 94.2% | 97.2% | 103% | 93.8% | 74.7% |
| Cc1cc(/C=C/c2ccc3cc(N(C)C)ccc3[n+]2C)c(C)n1-c1ccccc1 | -51.6% (active) | 0.119% (active) | -25.7% (active) | 1.75% (active) | -5.02% (active) | -83.5% (active) | -31% (active) | -25% (active) | 0.765% (active) | 0.162% (active) |

— PubChem BioAssay (NCI)
